# Laboratory results as given in PubChem BioAssay (NCI).
# About 83,000 compounds went through this panel and 20% of them were active in at least one assay; those are over-represented in the sample as a whole.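 The test compound was applied at a single concentration to cells in 96-well plates for 48 hours, and percent growth was recorded.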 Values without a mark were called inactive. Activity calls are given as the source filed them.
# System: A498 renal
# Assay: NCI-60 one-dose screen, 48 h (100 = growth as untreated, 0 = no growth, -100 = all killed)
# Settings: 10 µM unless noted
# Protocol: Growth inhibition of the A498 human tumor cell line is measured as a screen for anti-cancer activity. Cells are grown in 96 well plates and exposed to the test compound for 48 hours. Compounds are tested at a single concentration, which is 10^-5 M for most compounds. The reported endpoint is percent growth (GI% or GIPRCNT), where numbers from 0 - 100% represent growth inhibition, and numbers from -100% - 0 represent cell death. For example, a value of 40 represents 60% growth inhibition. A value of 0 means no net growth occurred over the course of the experiment. A value of -40 indicates 40% of cells at the beginning of the experiment died by the end of the experiment. A value of -100 means all cells are dead at the end of the experiment.
# NCI-60 Human Tumor Cell Lines Screen was performed using the standard one-dose NCI protocol, which is described in more detail at https://dtp.cancer.gov/discovery_development/nci-60/default.htm.
# Compounds with GIPRCNT values below 10 were considered active. Activity score was based on GIPRCNT using the following formula: […]
# Score is 0 for GIPRCNT values of 100 or above, 50 for GIPRCNT values of 0, and 100 for GIPRCNT values of -100.
row,SMILES,growth
1,COc1ccc(/C=C/C(=O)c2ccc(-n3cc(CN4CCN(c5cc6c(cc5F)c(=O)c(C(=O)O)cn6C5CC5)CC4)nn3)cc2)cc1,68.2%
2,Cc1cc2c(C(C)C)c(O)c(O)c(/C=N/O)c2c(O)c1-c1c(C)cc2c(C(C)C)c(O)c(O)c(/C=N/O)c2c1O,57.2%
3,COc1ccc(-c2ccc(-c3ccc(C(=N)N)nc3)s2)cc1,94.3%
4,O=C1C=CC2(O)OC(c3ccccc3)CC(=O)C2=C1O (stereo not given),96%
5,C=C(C)[C@@H]1CCC[C@]2(C(=O)OC)CC[C@]3(C)[C@@H](CC[C@@H]4[C@@]5(C)CCCNC(C)(C)[C@@H]5CC[C@]43C)[C@@H]12,106%
6,O=C(Nc1ccc(Oc2cccc(F)c2)c(Cl)c1)c1cnccn1,69.4%
7,C=C1/C(=C\C=C2/CCC[C@]3(C)[C@@H]([C@H](C)CCCC(C)(C)O)CC[C@@H]23)C[C@@H](OC(=O)CBr)C[C@@H]1O,86.2%
8,COc1ccc(-c2cc(-c3ccc(N(C)C)cc3)nc(NC(=O)c3cccnc3)n2)cc1,109%
9,CC(C)(C)CC(C)(C)Nc1c(-c2c(O)c3ccccc3oc2=O)nc2sccn12,118%
10,COC(=O)c1nc(-c2ccccc2)oc1S(=O)(=O)NCC(c1ccc(Cl)cc1)N1CCCCC1 (stereo not given),96.4%
11,CC(=O)[C@H]1CC[C@]2(C)[C@@H]1CC[C@@H]1[C@@]3(C)C/C(=C/c4cccnc4)C(=O)C(C)(C)[C@@H]3CC[C@]12C,100%
12,CC(=O)Oc1ccccc1C(=O)N(Cc1ccc2c(Cl)cc(Cl)c(O)c2n1)c1ccccc1,57.6%
13,CNC1=C([N+](=O)[O-])C(c2ccc(OC)cc2)C(C#N)=C(c2ccc[nH]2)O1 (stereo not given),96.8%
14,C=C(c1ccc(C(=O)O)c(F)c1)c1cc2c(cc1C)C(C)(C)C=CC2(C)C,75.8%
15,CCN=c1sc2c(n1NC(=O)c1cc3ccc1CCc1ccc(cc1)CC3)C(=O)c1ccccc1C2=O,51.6%
16,Cc1c(-c2cnc3ccc(Cl)cc3c2C(=O)O)nnn1-c1ccc(Cl)cc1,118%
17,Cn1ccnc1C(=O)/C=C/c1ccc(CC(=O)Nc2cc(F)c(F)c(F)c2)cc1,65%
18,C=C(C)[C@@H]1CC[C@]2(COC(=O)c3cccnc3)CC[C@]3(C)[C@H](CC[C@@H]4[C@@]5(C)CCCN(C(=O)c6cccnc6)C(C)(C)[C@@H]5CC[C@]43C)[C@@H]12,46.7%
19,COc1ccc(C(=O)C2OC3=C(C(=O)CC(C)(C)C3)C2c2cccc(Oc3ccccc3)c2)cc1 (stereo not given),62.9%
20,CCOC(=O)c1c(C)nc2c(c1N)C(=O)C(=O)N2CCc1ccc(OC)c(OC)c1,55.5%

row,SMILES,growth
1,COC(=O)c1c(C)nc(C)c2c1C(=O)C(Br)=C(NCCN1CCOCC1)C2=O,92.4%
2,COc1ccc(-c2ccc(-c3ccc(C(=N)N)o3)o2)cc1,9.73% (active)
3,CCCCCCCCCCCCCCCCCCOc1ccccc1CC(=O)OCC[N+]1(C)CCCCC1,83.3%
4,CC1=C(C(=O)OCc2ccccc2)C(c2ccc3c(c2)OCO3)n2c(nc3ccccc32)N1 (stereo not given),-10.2% (active)
5,Nc1ccc(N)c2c1C(=O)c1cccc([N+](=O)[O-])c1C2=O,-73.8% (active)
6,O=C1c2c(c3c4cc(F)ccc4oc3c3[nH]c4ccccc4c23)C(=O)N1O,-6.56% (active)
7,COc1ccc(N/N=C/c2ccc3c(c2)Sc2ccccc2N3C)cc1,17.5%
8,Nc1ncnc2c1N=C(c1ccc([N+](=O)[O-])cc1)CC(c1ccc3c(c1)OCO3)N2 (stereo not given),87.4%
9,CN1CCN(Cc2ccc(NC(=O)c3cncc(C#Cc4cnc(N)c5ccc(C#N)cc45)c3)cc2C(F)(F)F)CC1,-29.8% (active)
10,O=C(Nc1ccc2[nH]ncc2c1)c1csc(Nc2ccccc2)n1,22.2%
11,O=C(NC1CCCCCC1)c1ccc2c(=O)n3c(nc2c1)CCCCC3,99.5%
12,O=C(c1ccc(F)cc1)C1CCN(CCn2c(=O)[nH]c3ccccc3c2=O)CC1,118%
13,COc1ccc(/C=C2/CCc3cc4ccc(OC)cc4[o+]c32)c(O)c1,94.9%
14,COc1ccc(S(=O)(=O)Oc2ccc(-c3sc4cc(OS(=O)(=O)c5ccc(OC)cc5)ccc4c3C(=O)c3ccc(OCCN4CCCCC4)cc3)cc2)cc1,105%
15,C=C(C[n+]1ccccc1)[C@@H]1CC[C@]2(C(=O)OC)CC[C@]3(C)[C@H](CC[C@@H]4[C@@]5(C)CCC(=O)C(C)(C)[C@@H]5CC[C@]43C)[C@@H]12,88.7%
16,COc1cc(OC)cc(C(=O)Nc2cnc(Nc3ccc(N4CCOCC4)nc3)nc2Oc2ccc(C(F)(F)F)cc2)c1,77.7%
17,Cc1ccc(OCCOCCOCCOCCOc2ccc(C)n(O)c2=S)c(=S)n1O,29.6%
18,COC(=O)c1nc(-c2ccccc2)oc1S(=O)(=O)N1CCN(c2ccc(OC)cc2)CC1,121%
19,CC1=C([Se]CC(OC(=O)[C@@H](CO)NC(=O)OC(C)(C)C)C(=O)NCCCCCC(=O)OCc2ccccc2)C(=O)c2ccccc2C1=O (stereo not given in full),31.2%
20,O=C(Nc1ccccc1C(F)(F)F)C1=NCCCCN1,97.1%
